From PubChem BioAssay (NCI) come the findings set out here.

Holding throughout (experiment): NCI-60 one-dose screen, 48 h (100 = growth as untreated, 0 = no growth, -100 = all killed)
One test concerns EKVX NSCLC. Particulars: 10 µM unless noted.
A further test relates to SN12C renal. Conditions: 10 µM unless noted.
For the next test, the system named is UO-31 renal. Particulars: 10 µM unless noted.
Another test deals with TK-10 renal. Conditions: 10 µM unless noted.
In another test the test system is ACHN renal. Conditions: 10 µM unless noted.
The subject of a further test is CAKI-1 renal. Particulars: 10 µM unless noted.
The subject of the next test is A498 renal. Conditions: 10 µM unless noted.
The next test has as its system CCRF-CEM leukemia. Conditions: 10 µM unless noted.
The subject of the next test is MOLT-4 leukemia. Conditions: 10 µM unless noted.
Another test concerns SR leukemia. Particulars: 10 µM unless noted.
Another test has as its system RPMI-8226 leukemia. Particulars: 10 µM unless noted.
A further test relates to OVCAR-8 ovarian. Conditions: 10 µM unless noted.
A further test relates to OVCAR-5 ovarian. Particulars: 10 µM unless noted.
The subject of a further test is OVCAR-4 ovarian. Particulars: 10 µM unless noted.
In another test the test system is SK-OV-3 ovarian. Conditions: 10 µM unless noted.
A further test deals with IGROV1 ovarian. Conditions: 10 µM unless noted.
For another test, the system named is OVCAR-3 ovarian. Particulars: 10 µM unless noted.
Another test relates to HS 578T breast. Particulars: 10 µM.
For the next test, the system named is NCI/ADR-RES ovarian. Conditions: 10 µM unless noted.
The test system of the next test is SK-MEL-2 melanoma. Particulars: 10 µM.

The structures appear in SMILES notation. This is part of a sample that, as a whole, favours compounds with a hit. Of some 83,000 tested, about 20% had one in any assay.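 How to read the values: 0–100, growth inhibition (40 = 60% inhibited); 0, no net growth; -100 to 0, cell death (-40 = 40% of starting cells died; -100 = all dead).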 Values without a mark were called inactive. Calls of active or inactive are those of the source. How the source made its calls: active means growth percent below 10; inactive means the rest.

Regarding `O=C(NOC[C@H](O)CO)c1ccc(F)c(F)c1Nc1ccc(I)cc1F`, the growth in the test with EKVX NSCLC was 57.6%; with SN12C renal it was 49.5%; with UO-31 renal, 24.6%; with TK-10 renal, 41.4%; in the test on ACHN renal it was 47.6%; in the test with CAKI-1 renal it was 34.3%. Further, the growth in the test with A498 renal was -19.9% (active); in the test on CCRF-CEM leukemia, 83.7%; with MOLT-4 leukemia it was 66.6%; in the test on SR leukemia, 45.7%; in the test with RPMI-8226 leukemia, 59.7%; with OVCAR-8 ovarian, 43.5%. Besides, the growth was 9.99% (active) with OVCAR-5 ovarian; 62% in the test on OVCAR-4 ovarian; 46.3% in the test on SK-OV-3 ovarian; 14.1% in the test with IGROV1 ovarian; 95.1% in the test on OVCAR-3 ovarian.

Turning to `CC(C)[C@@H]1CC[C@@H]2[C@@H]1[C@H](OC(=O)/C=C/c1ccccc1)[C@]1(C(C)C)C[C@@H](OC(=O)CO)[C@@]2(C)O1`, the growth in the test on EKVX NSCLC is 63%; in the test with SN12C renal, 49.7%; with UO-31 renal, 3.86% (active); in the test on TK-10 renal, 94.9%; with ACHN renal, 17%; with CAKI-1 renal, 65.5%. In addition, the growth was -51.8% (active) in the test on A498 renal; 77.1% with CCRF-CEM leukemia; 58.4% in the test on MOLT-4 leukemia; 41.8% with SR leukemia; 53.7% in the test with RPMI-8226 leukemia; 16.5% with OVCAR-8 ovarian. The growth with OVCAR-5 ovarian was 109%; in the test with OVCAR-4 ovarian, 79.4%; in the test with SK-OV-3 ovarian it was 91.3%; in the test with IGROV1 ovarian, 102%; in the test with OVCAR-3 ovarian it was 83.6%; in the test on HS 578T breast it was -15.4% (active). The growth in the test with NCI/ADR-RES ovarian was 13.9%.

With `Clc1ccc(/C=C/c2cc(N3CCOCC3)c3cc(Cl)c(Cl)cc3n2)cc1`, the growth with SK-MEL-2 melanoma was 104%; in the test with SN12C renal, 20.1%; in the test on UO-31 renal, 12.5%; in the test with TK-10 renal, 92.8%; in the test with ACHN renal it was 94.3%; with CAKI-1 renal, 78.6%. In addition, the growth with A498 renal is 67.7%; with CCRF-CEM leukemia it was 4.25% (active); in the test on MOLT-4 leukemia, 1.45% (active); in the test on SR leukemia it was 59.4%; in the test with RPMI-8226 leukemia, -40.9% (active); in the test on OVCAR-8 ovarian it was 100%. Moreover, the growth was 105% with OVCAR-5 ovarian; 101% in the test with OVCAR-4 ovarian; 105% with SK-OV-3 ovarian; 94.3% with IGROV1 ovarian; 102% in the test with HS 578T breast; 90.2% in the test on NCI/ADR-RES ovarian.

With `Cc1cc(C(O)CN(C)C)cc2c1ccc1cc(C(C)C)ccc12` (stereo not given), the growth in the test with EKVX NSCLC is 84.5%; in the test on SN12C renal, 62.6%; with UO-31 renal, 26.4%; with TK-10 renal it was -62.1% (active); in the test on ACHN renal it was -28.6% (active); in the test with CAKI-1 renal, 8.02% (active). Moreover, the growth with A498 renal is 76.8%; with CCRF-CEM leukemia it was 3.14% (active); with MOLT-4 leukemia it was -29.5% (active); in the test on SR leukemia, -19.6% (active); with RPMI-8226 leukemia, -22.6% (active); in the test with OVCAR-8 ovarian it was -46.5% (active). Moreover, the growth in the test with OVCAR-5 ovarian was 49.5%; in the test with OVCAR-4 ovarian, -2.02% (active); in the test on SK-OV-3 ovarian it was 83.7%; with IGROV1 ovarian it was -64.4% (active); with OVCAR-3 ovarian it was 64.7%; in the test with HS 578T breast, -0.73% (active). In addition, the growth with NCI/ADR-RES ovarian is 59.8%.

As to `Cc1cc(Nc2cc(N3CCN(C)CC3)nc(/C=C/c3ccccc3)n2)n[nH]1`, the growth was 36.1% in the test on EKVX NSCLC; 11.7% in the test with SN12C renal; -53.8% (active) in the test with UO-31 renal; -0.298% (active) with TK-10 renal; 0.23% (active) with ACHN renal; -45.3% (active) with CAKI-1 renal. In addition, the growth in the test on A498 renal was -86.7% (active); in the test with CCRF-CEM leukemia it was 13.8%; in the test on MOLT-4 leukemia, -5.35% (active); with SR leukemia, -13.6% (active); in the test with RPMI-8226 leukemia it was 28.3%; with OVCAR-8 ovarian, 36.1%. For the same compound, the growth in the test with OVCAR-5 ovarian was 13.2%; in the test with OVCAR-4 ovarian it was 41%; in the test on SK-OV-3 ovarian, 3.69% (active); in the test on IGROV1 ovarian, -30.7% (active); in the test with OVCAR-3 ovarian, 43.8%.

In the case of `COc1c(OCCCN2CCOCC2)ccc2c3n(c(=NC(=O)c4cnc(N)nc4)nc12)CCN3`, the growth in the test on EKVX NSCLC is 13.2%; in the test with SN12C renal, 16.3%; with UO-31 renal, -13.8% (active); in the test with TK-10 renal it was -21% (active); in the test with ACHN renal it was 8.09% (active); in the test on CAKI-1 renal it was 0.422% (active). For the same compound, the growth in the test with A498 renal was -60.7% (active); in the test on CCRF-CEM leukemia, 17.7%; in the test with MOLT-4 leukemia, 6.38% (active); in the test on SR leukemia it was 5.24% (active); in the test on RPMI-8226 leukemia, 11.3%; in the test on OVCAR-8 ovarian, 15.7%. The growth with OVCAR-5 ovarian was 14%; in the test with OVCAR-4 ovarian, 7.97% (active); in the test on SK-OV-3 ovarian it was -31.8% (active); in the test on IGROV1 ovarian it was -22% (active); in the test on OVCAR-3 ovarian, 4.64% (active).

Consider `COC[C@@H](C)n1c(C2CCOCC2)nc2c1C1C=C(OC)C(c3c(C)noc3C)=CC1N=C2` (stereo not given in full), for which the growth in the test on EKVX NSCLC was 56.9%; in the test on SN12C renal, 64.9%; in the test on UO-31 renal it was 13.2%; in the test on TK-10 renal, 6.38% (active); in the test with ACHN renal it was 41.2%; in the test with CAKI-1 renal it was 41%. For the same compound, the growth was 18.6% in the test on A498 renal; 50.8% in the test on CCRF-CEM leukemia; 59% in the test with MOLT-4 leukemia; 31.1% in the test with SR leukemia; 10.4% in the test on RPMI-8226 leukemia; 57.1% with OVCAR-8 ovarian. Moreover, the growth in the test with OVCAR-5 ovarian was 70.3%; with OVCAR-4 ovarian, 42.8%; in the test with SK-OV-3 ovarian it was 39.6%; in the test with IGROV1 ovarian, 39.4%; in the test on OVCAR-3 ovarian, 28.9%; in the test on HS 578T breast it was 35%. Further, the growth in the test with NCI/ADR-RES ovarian was 43.4%.

On to `COc1cc(NCCCN)c2ncccc2c1`, for which the growth was 105% in the test with EKVX NSCLC; 84.7% in the test with SN12C renal; 63.4% with UO-31 renal; 84.8% in the test with TK-10 renal; 97.2% in the test with ACHN renal; 97.2% in the test on CAKI-1 renal. In addition, the growth with A498 renal is 56.9%; with CCRF-CEM leukemia, 92.5%; in the test with MOLT-4 leukemia it was 91.5%; with SR leukemia, 68.5%; in the test on RPMI-8226 leukemia it was 38.5%; in the test on OVCAR-8 ovarian, 82.1%. Moreover, the growth in the test on OVCAR-5 ovarian was 93.2%; in the test on OVCAR-4 ovarian it was 84.1%; in the test with SK-OV-3 ovarian, 89.1%; with IGROV1 ovarian, 95.7%; in the test on OVCAR-3 ovarian it was 93.3%; in the test on HS 578T breast, 92.2%. Moreover, the growth in the test with NCI/ADR-RES ovarian is 85.7%.
